# Measured values from PubChem BioAssay AID1030 (National Center for Advancing Translational Sciences (NCATS), 2008).
# The whole screen tested about 220,000 compounds, of which about 16,000 (7.3%) were called active. Inconclusive results (about 25%) are left out. What follows is part of a selection rich in actives, with near analogues and random picks from the rest. Values without a mark were called inactive. Calls come from the whole dose curve; as a rule, active = well fitted inhibition curve with a large enough effect (not every such curve was filed as active); inconclusive = small, poorly fitted or top-dose-only effect, or another doubt; inactive = no such curve, though single readings can be large or run the other way.
# Molecular target: Aldehyde dehydrogenase 1A1 (Homo sapiens) (UniProt P00352)
# Sequence (P00352 whole entry, looked up): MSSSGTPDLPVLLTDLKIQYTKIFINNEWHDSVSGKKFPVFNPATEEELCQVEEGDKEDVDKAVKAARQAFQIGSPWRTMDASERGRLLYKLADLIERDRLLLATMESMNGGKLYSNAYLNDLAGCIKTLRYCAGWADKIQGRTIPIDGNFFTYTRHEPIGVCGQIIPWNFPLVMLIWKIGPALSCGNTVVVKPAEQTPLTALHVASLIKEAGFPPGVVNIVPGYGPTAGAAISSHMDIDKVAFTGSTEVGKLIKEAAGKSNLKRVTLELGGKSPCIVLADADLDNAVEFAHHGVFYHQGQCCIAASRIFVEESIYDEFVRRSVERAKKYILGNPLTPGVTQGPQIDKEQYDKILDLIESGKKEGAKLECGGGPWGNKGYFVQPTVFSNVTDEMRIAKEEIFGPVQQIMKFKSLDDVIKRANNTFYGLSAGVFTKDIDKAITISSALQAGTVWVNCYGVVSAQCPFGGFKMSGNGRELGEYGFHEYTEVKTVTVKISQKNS
# Test: qHTS Assay for Inhibitors of Aldehyde Dehydrogenase 1 (ALDH1A1);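 for activity, negative = inhibition: plate controls were no enzyme wells and a reference inhibitor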
# Settings: Purified ALDH1A1, NADH fluorescence, propionaldehyde substrate; series mostly up to 75.3 µM; activity, negative = inhibition: at the top concentration
# Potency is the fitted concentration of half-maximal effect.
SMILES,"activity, negative = inhibition",Potency
N#Cc1c(-c2ccc(Cl)cc2)c2c([nH]c1=S)CCCC2,18.4%,
Cc1cccc(C(=O)NNC(=O)c2cccc([N+](=O)[O-])c2)c1,4.38%,
Cc1cccc(S(=O)(=O)CC(=O)Nc2nc(-c3ccccc3)cs2)c1,-11.9%,
COc1cc(/C=N/Nc2ccc(C)cc2)cc(Br)c1O,,25.1 µM (active)
CCNC(=S)N1CCN(C(=O)c2ccco2)CC1,8.19%,
CC1=C(C(=O)Nc2ccc(Cl)cc2)C(c2ccco2)NC(=O)N1 (stereo unspecified),7.11%,
COc1ccccc1CN(C)c1nnnn1-c1ccccc1,2.59%,
Nc1c(C(=O)NCc2ccccc2)nnn1Cc1cccc(Cl)c1,14.8%,
Cc1cccc(NC(=O)c2ccc(OCC(=O)NCc3ccccc3)cc2)c1C,2.27%,
O=C(O)/C=C/C(=O)Nc1ccc(F)cc1F,,25.1 µM (active)
CC(C)C(=O)Nc1ccc(C(=O)NNC(=O)c2cccs2)cc1,4.21%,
CC(=O)c1ccc(S(=O)(=O)Nc2ccc(C(=O)NCC(c3ccccc3)N(C)C)cc2)cc1 (stereo unspecified),,2.82 µM (active)
CCOc1ccc(C(=O)NC(=S)Nc2ccc(N3CCOCC3)c(Cl)c2)cc1[N+](=O)[O-],,2.51 µM (active)
COc1ccc(OC)c(C(=O)c2coc3ccc(OC)cc23)c1,,14.1 µM (active)
OCC1(Cc2ccccc2)CCN(Cc2cc3ccccc3o2)CC1,5.22%,
CCn1cc(C(=O)Nc2cc(C)ccc2C)c(=O)c2ccc(C)nc21,9.15%,
CCOc1cc(/C=C2/C(=N)N3OC(C)=CC3=NC2=O)ccc1OC,16.1%,
COc1ccccc1N1CCN(C(=O)CSc2nnc(-c3ccoc3C)o2)CC1,,1.58 µM (active)
CSc1ccccc1NC(=O)Cc1ccc(Br)cc1,5.36%,
Cc1cc(C)c(OCCN2CC(C)OC(C)C2)c(Br)c1 (stereo unspecified),-12.9%,
O=C(COC(=O)c1ccc(O)cc1)Nc1nccs1,-0.667%,
CN(C)c1nnnn1-c1ccc(Cl)cc1,8.16%,
CCOC(=O)NC(=O)/C(C#N)=C\c1ccccc1,,7.08 µM (active)
CC(C)OC(=O)CN1CCN(c2ccc(Cl)cc2)CC1,-2.07%,
Cc1cc(C(=O)OCC(=O)c2c(N)n(C)c(=O)n(C)c2=O)c(C)o1,-5.4%,
CC1CCN(C(=O)c2ccc(S(=O)(=O)Cc3cc(F)ccc3F)c([N+](=O)[O-])c2)CC1,,7.08 µM (active)

SMILES,"activity, negative = inhibition",Potency
NC(CSC12CC3CC(CC(C3)C1)C2)C(=O)O (stereo unspecified),,12.6 µM (active)
COc1ccc(C(=O)N(Cc2ccc(N(C)C)cc2)C2CCS(=O)(=O)C2)cc1 (stereo unspecified),,5.62 µM (active)
CCOC(=O)C1(C)NC(c2ccco2)C2C(=O)N(c3ccccc3)C(=O)C21 (stereo unspecified),4.72%,
CCOc1ccc(S(=O)(=O)NCC2CCCO2)cc1 (stereo unspecified),-7.57%,
CCOC(=O)CNC(=O)N1c2ccccc2Sc2ccccc21,8.51%,
Cn1c(=O)[nH]c(=O)c2c1nc(N1CCCCCC1)n2CC(=O)c1ccccc1,-8.01%,
CN1CCN(CCC(=O)N/N=C/C=C2\N(C)c3ccccc3C2(C)C)CC1,3.13%,
COc1ccccc1NC(=O)CSc1nnc(Cc2cccn2C)n1-c1ccc(F)cc1,,17.8 µM (active)
O=[N+]([O-])c1ccc(Sc2n[nH]c(-c3ccco3)n2)nc1,5.62%,
O=C(O)CSc1nccc2ccccc12,9.04%,
O=Cc1c(Cl)cccc1Cl,,14.1 µM (active)
CC(CCn1cccn1)NC(=O)CCc1nnc(CCc2ccccc2)o1 (stereo unspecified),0.243%,
CC(C)(C)c1cc(C(=O)N/N=C/c2ccc([N+](=O)[O-])s2)n[nH]1,3.41%,
O=c1[nH]c(CN2CCOCC2)nc2cc(Cl)ccc12,5.97%,
COc1ccc(N=C2SC(C(=O)Nc3ccc(F)cc3)CC(=O)N2C)cc1 (stereo unspecified),2.05%,
O=C(NCc1cccnc1)c1cccc(-c2cc3ccccc3oc2=O)c1,-7.95%,
O=c1oc(-c2ccco2)nc2sc3c(c12)CCCCC3,-4.5%,
CCCCN(C(=O)/C=C/c1ccco1)c1c(N)n(CC(C)C)c(=O)[nH]c1=O,3.6%,
CCc1nnc(NC(=O)CCCSc2nc3ccccc3[nH]2)s1,0.0522%,
Oc1ccccc1N1CCN(C(=S)NCc2ccccc2)CC1,-6.52%,
COc1ccccc1N1CCN(CC(=O)NCCc2ccc(S(N)(=O)=O)cc2)CC1,5.14%,
O=C(CSc1nnc(-c2cccs2)n1-c1ccccc1)NCc1ccco1,1.5%,
Cc1ccc(NC(=S)N(CCN2CCCCC2)Cc2ccco2)cc1C,-9.28%,
CC(=O)C1=C(C)NC(C)=C(C(C)=O)C1c1cn(-c2ccccc2)nc1-c1cccs1,6.63%,
O=C(N/N=C/c1ccccn1)c1cccnc1,0.679%,
